According to PubChem BioAssay (Tox21):
Where “and” joins values, the source holds several entries; their conditions need not be identical. Identical values can stand only once. Calls of active or inactive are those of the source. Where a call stands in place of a potency, no number is given. Unless noted, calls come from the whole dose curve; as a rule, active = well fitted curve in the direction sought with a large enough effect in the repeat runs; inconclusive = weak or mixed curves; inactive = no such curve, though single readings can be large; an effect the other way counts as inactive or inconclusive.

Key:
[1] = qHTS assay for small molecule agonists of the p53 signaling pathway (AID 651631; calls by dose curve; note: nearly all actives have a fitted effect of over 15% in size; note: potency is the fitted concentration of half-maximal effect)
Procedure, shortened: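 Stably transfected HCT-116 cells (beta-lactamase behind p53 response elements) get compounds after a 5 h settling period; 16 h later at 37 °C, FRET substrate is loaded and fluorescence read after 2 h.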

[2] = qHTS assay for small molecules that induce genotoxicity in human embryonic kidney cells expressing luciferase-tagged ATAD5 (AID 651632); note: nearly all actives have a fitted effect of over 15% in size
Procedure, shortened: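 A rise in luciferase signal from ATAD5-tagged HEK293T cells marks genetic stress. Cells were exposed to compounds for 16 hr at 37C, 5% CO2, then luciferase was quantified after a 30 min room-temperature incubation with Amplite.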

[3] = qHTS assay for small molecule agonists of the p53 signaling pathway - cell viability (AID 651633; calls by dose curve; note: nearly all actives have a fitted effect of over 30% in size; note: potency is the fitted concentration of half-maximal effect)
Procedure, shortened: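 p53RE-bla cells, seeded at 4,000 per well and rested 5 h at 37 C/5% CO2, received compounds in DMSO for 16 h at 37 C. CellTiter-Glo was then added, and luminescence was read after 30 min at room temperature to gauge cytotoxicity.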

[4] = qHTS assay for small molecules that induce genotoxicity in human embryonic kidney cells expressing luciferase-tagged ATAD5 - cell viability (AID 651634; calls by dose curve; note: nearly all actives have a fitted effect of over 25% in size)
Procedure, shortened: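 Cytotoxicity counter-readout: after 15.5 hr compound treatment at 37C, live-cell protease activity in ATAD5-luciferase HEK293T cells measured by CellTiter-Fluor fluorescence, 30 min development at 37C.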

[5] = qHTS assay for small molecule disruptors of the mitochondrial membrane potential - cell viability (AID 720634; calls by dose curve;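 note: human HepG2 liver cancer cells; series mostly up to about 83 µM; nearly all actives have a fitted effect of over 20% in size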)
Procedure, shortened: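 Cytotoxicity was quantified from ATP content by CellTiter-Glo luminescence in the same wells as the MMP dye read-out. HepG2 (2,000 cells/well) were plated overnight and exposed to compounds for 1 hr at 37 C.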

[6] = qHTS assay to test for compound auto fluorescence at 590 nm (red) in HepG2 cells (AID 720674)
Procedure, shortened: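 Rose Bengal sodium served as the red fluorophore standard. HepG2 monolayers (overnight attachment, MEM with 10% FBS) were exposed to test compounds for 1 hr at 37 C and read at Ex 540/Em 590 nm.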

[7] = qHTS assay to test for compound auto fluorescence at 535 nm (green) in HepG2 cells (AID 720675)
[8] = qHTS assay to test for compound auto fluorescence at 460 nm (blue) in HEK293 cells (AID 720678)
Procedure, shortened: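 Cells were seeded and left to adhere for 4-5 hr at 37C. Compounds were then pin-transferred. After an overnight incubation at 37C under 5% CO2, intrinsic fluorescence at 405/460 nm was measured and referenced to triamterene.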

[9] = qHTS assay to test for compound auto fluorescence at 590 nm (red) in HEK293 cells (AID 720679)
Procedure, shortened: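 Each well held 2,000 HEK293 cells in medium containing 10% dialyzed FBS. Following 4-5 hr attachment at 37C, 23 nL test compound or DMSO was added; plates sat overnight, and red fluorescence (540/590nm) was recorded.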

[10] = qHTS assay to test for compound auto fluorescence at 535 nm (green) in HEK293 cells (AID 720680)
[11] = qHTS assay to test for compound auto fluorescence at 460 nm (blue) in HEK293 cell free culture (AID 720681)
Procedure, shortened: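 Test compounds were pinned into cell-free culture medium (DMEM with 10% FBS) and fluorescence was read directly at Ex/Em 405/460 nm. Signals were expressed as fluorescence equivalents of triamterene, with DMSO vehicle as control.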

[12] = qHTS assay to test for compound auto fluorescence at 535 nm (green) in HEK293 cell free culture (AID 720682)
Procedure, shortened: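 Using fluorescein as calibrant, autofluorescence was quantified at 485/535 nm in cell-free DMEM containing 10% FBS after pintool addition of compound or vehicle.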

[13] = qHTS assay to test for compound auto fluorescence at 590 nm (red) in HEK293 cell free culture (AID 720683)
Procedure, shortened: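 Tox21 10K library compounds were pinned into cell-free DMEM with 10% FBS and fluorescence was read at excitation 540 nm. Activity is expressed as Rose Bengal sodium equivalency.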

[14] = qHTS assay to test for compound auto fluorescence at 590 nm (red) in HepG2 cell free culture (AID 720684)
Procedure, shortened: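 Readout: intrinsic compound fluorescence at 590 nm emission after 540 nm excitation, scaled to Rose Bengal sodium. Matrix was cell-free MEM with 10% FBS; DMSO vehicle wells served as control.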

[15] = qHTS assay to test for compound auto fluorescence at 460 nm (blue) in HepG2 cell free culture (AID 720685)
Procedure, shortened: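 Cell-free plates of MEM plus 10% FBS received 23 nL compound or DMSO vehicle; blue-channel (405/460 nm) intensity scored against triamterene as reference fluorophore.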

[16] = qHTS assay to test for compound auto fluorescence at 535 nm (green) in HepG2 cell free culture (AID 720686)
[17] = qHTS assay to test for compound auto fluorescence at 460 nm (blue) in HepG2 cells (AID 720687)
Procedure, shortened: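 Cells (2,000/well in MEM with 10% FBS) attached overnight at 37 C, then were exposed to compound or DMSO for 1 hr at 37 C, 5% CO2. Fluorescence read at Ex/Em 405/460 nm, expressed as triamterene-equivalent signal.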

[18] = target: Glucocorticoid receptor (Homo sapiens) (UniProt P04150); assay: qHTS assay to identify small molecule agonists of the glucocorticoid receptor (GR) signaling pathway (AID 720691; active = well fitted activation curve with a large enough effect in the signal ratio in the repeat runs, not every such curve was filed as active; inconclusive = weak or mixed curves, or effect the other way; inactive = no such curve, though single readings can be large or run the other way; the % refers to the signal ratio; note: potency is the fitted concentration of half-maximal effect)
Procedure, shortened: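 Agonist-mode qHTS in HeLa cells stably expressing a glucocorticoid-response-element beta-lactamase reporter. Fluorescence intensity read with FRET substrate (2 h, room temperature) after 18 h compound treatment at 37 C.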

[19] = target: Glucocorticoid receptor (Homo sapiens) (UniProt P04150); assay: qHTS assay to identify small molecule antagonists of the glucocorticoid receptor (GR) signaling pathway (AID 720692; active = well fitted inhibition curve with a large enough effect in the signal ratio in the repeat runs, not every such curve was filed as active; inconclusive = weak or mixed curves, or effect the other way; inactive = no such curve, though single readings can be large or run the other way; the % refers to the signal ratio)
Procedure, shortened: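 Inhibition of dexamethasone-driven (5 nM final) beta-lactamase expression was measured in GRE-reporter HeLa cells over 18 h at 37C. Fluorescence was read after 2 h with the B/G FRET substrate at room temperature.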

[20] = qHTS assay for small molecule disruptors of the mitochondrial membrane potential (AID 720635); note: potency is the fitted concentration of half-maximal effect
Procedure, shortened: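 HepG2 cells (2,000/well) attached overnight at 37C, then took compound for 1 hr at 37C, 5% CO2. Mito-MPS dye was added for 30 min; fluorescence was read at 490/535 nm (monomers) and 540/590 nm (aggregates).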

Chain of Glucocorticoid receptor (Homo sapiens) (P04150 whole entry, looked up): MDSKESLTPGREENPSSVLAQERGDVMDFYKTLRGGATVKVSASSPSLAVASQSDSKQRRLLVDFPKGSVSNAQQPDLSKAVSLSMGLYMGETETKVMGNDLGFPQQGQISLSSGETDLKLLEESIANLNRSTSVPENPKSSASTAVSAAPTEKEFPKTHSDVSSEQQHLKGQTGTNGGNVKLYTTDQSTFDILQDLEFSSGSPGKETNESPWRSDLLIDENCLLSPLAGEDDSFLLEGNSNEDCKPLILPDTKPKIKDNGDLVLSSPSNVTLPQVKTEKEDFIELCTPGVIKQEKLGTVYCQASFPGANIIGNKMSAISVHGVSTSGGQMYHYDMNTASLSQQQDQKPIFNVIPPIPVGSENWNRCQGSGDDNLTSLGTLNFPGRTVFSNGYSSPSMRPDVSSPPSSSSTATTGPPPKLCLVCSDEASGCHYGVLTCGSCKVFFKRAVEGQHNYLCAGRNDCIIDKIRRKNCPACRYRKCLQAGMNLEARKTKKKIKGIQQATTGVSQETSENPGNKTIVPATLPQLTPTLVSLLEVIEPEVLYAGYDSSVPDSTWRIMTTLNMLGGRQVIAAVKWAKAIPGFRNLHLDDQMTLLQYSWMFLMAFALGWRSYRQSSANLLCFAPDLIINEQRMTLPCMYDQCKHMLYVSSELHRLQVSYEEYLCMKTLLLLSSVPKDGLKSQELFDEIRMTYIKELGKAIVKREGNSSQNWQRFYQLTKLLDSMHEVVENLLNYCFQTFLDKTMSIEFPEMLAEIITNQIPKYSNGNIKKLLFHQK

Row | SMILES | Potency [1] | Potency [2] | Potency [3] | Potency [4] | Potency [5] | Potency [6] | Potency [7] | outcome [8] | Potency [9] | Potency [10] | Potency [11] | Potency [12] | Potency [13] | Potency [14] | Potency [15] | Potency [16] | Potency [17] | Potency [18] | Potency [19] | Potency [20]
1 | CC(=O)[C@@]1(O)CC[C@H]2[C@@H]3C[C@H](C)C4=CC(=O)C=C[C@]4(C)[C@@]3(F)[C@@H](O)C[C@@]21C | inactive | inactive | inactive | inactive | inactive | inactive | inactive | inactive | inactive | inactive | inactive | inactive | inactive | inactive | inactive | inactive | inactive | 12.9 nM [inconclusive] (active) and 3.5 nM (active) |  | 
2 | C=CCNCC=C | inactive | inactive | inactive | inactive |  | inactive | inactive | inactive | inactive | inactive | inactive | inactive | inactive | inactive | inactive | inactive | inactive | inactive | inactive | 
3 | CC(=O)Oc1ccc(C(c2ccc(OC(C)=O)cc2)c2ccccn2)cc1 | 944 nM (active) and 271 nM (active) | inactive | 668 nM (active) and 483 nM (active) |  | inactive | inactive | inactive | inactive | inactive | inactive | inactive | inactive | inactive | inactive | inactive |  | inactive |  |  | 6.68 µM (active) and 21.6 µM (active)
4 | C=C[Si](OCCOC)(OCCOC)OCCOC | inactive | inactive | inactive | inactive | inactive | inactive | inactive | inactive | inactive | inactive | inactive | inactive | inactive | inactive | inactive | inactive | inactive | inactive | inactive | 
5 | CCCCCC1C(=O)CCC1CC(=O)OC (stereo not given) | inactive | inactive | inactive |  | inactive | inactive | inactive | inactive | inactive | inactive | inactive | inactive | inactive | inactive | inactive | inactive | inactive |  |  | inactive
6 | CC(=O)Nc1ccc2c(c1)Cc1cc(NC(C)=O)ccc1-2 | inactive | inactive | inactive |  | inactive | inactive | inactive | inactive | inactive | inactive | inactive | inactive |  | inactive | inactive |  | inactive | inactive | inactive | inactive
7 | CC/C(=C(/CC)c1ccc(O)cc1)c1ccc(O)cc1 | 9.44 µM (active) and 13.6 µM (active) and 15.4 µM (active) |  | 60.6 µM (active) | inactive | inactive | inactive | inactive | inactive | inactive | inactive | inactive | inactive |  | inactive | inactive | inactive | inactive |  |  | 7.5 µM (active) and 6.06 µM (active) and 10.9 µM (active)
8 | c1ccc2cc3ccccc3cc2c1 | inactive | inactive | inactive |  | inactive | inactive | inactive | inactive | inactive | inactive | inactive | inactive | inactive | inactive | inactive | inactive | inactive | inactive | inactive | 5.01 µM (active) and 34.4 µM (active)
